Measured values as given in PubChem BioAssay (Tox21).
Records with an inconclusive call do not appear. Calls of active or inactive are those of the source. Unless noted, calls come from the whole dose curve.

Legend:
[1] = qHTS assay to identify small molecule antagonists of the sonic hedgehog signaling (Shh) pathway (AID 1259369); note: nearly all actives have a fitted effect of over 45% in size; note: potency is the fitted concentration of half-maximal effect
Outline: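 Luminescence readout: firefly Luc under Gli1 response element in 3T3Gli1-Luc cells (NIH/3T3 clone). Antagonist mode, stimulation by conditioned medium; compound exposure 24hr at 37 C, 5% CO2.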

[2] = molecular target: Estrogen receptor beta (Homo sapiens) (UniProt Q92731); assay: qHTS assay to identify small molecule agonists of the estrogen receptor beta (ER-beta) signaling pathway (AID 1259377; active = well fitted activation curve with a large enough effect in the signal ratio in the repeat runs, not every such curve was filed as active; the % refers to the signal ratio)
Outline: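 HEK293T ER-beta-UAS-bla; 2% charcoal-stripped FBS; cells pre-incubated 6 hr, compound 16 hr, 37C/5% CO2; LiveBLAzer B/G FRET substrate 2 h RT; fluorescence intensity read.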

[3] = molecular target: Estrogen receptor beta (Homo sapiens) (UniProt Q92731); assay: qHTS assay to identify small molecule antagonists of the estrogen receptor beta (ER-beta) signaling pathway (AID 1259378; active = well fitted inhibition curve with a large enough effect in the signal ratio in the repeat runs, not every such curve was filed as active; the % refers to the signal ratio)
Outline: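 Antagonist mode: compounds added to beta-lactamase reporter HEK293T ER-beta-UAS cells stimulated with E2 (1nM final), 16 hr at 37C. LiveBLAzer B/G FRET substrate, 2 hours room temperature, fluorescence read-out.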

[4] = qHTS assay to identify small molecule agonists of the androgen receptor (AR) signaling pathway in the presence of an antagonist - cell viability counter screen (AID 1259379; active = well fitted curve in the direction sought with a large enough effect in the repeat runs; an effect the other way counts as inactive or inconclusive; note: nearly all actives have a fitted effect of over 25% in size; note: potency is the fitted concentration of half-maximal effect)
Outline: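 Viability counter screen: CellTiter-Fluor fluorescence, measured in the same wells as the luciferase read-out. MDA-kb2 cells, 3,000/well, with nilutamide at 3.0uM final and compounds at 15 concentrations, 16 hr at 37C, 0% CO2.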

[5] = qHTS assay to identify small molecule agonists of the estrogen receptor beta (ER-beta) signaling pathway - cell viability counter screen (AID 1259380; active = well fitted curve in the direction sought with a large enough effect in the repeat runs; an effect the other way counts as inactive or inconclusive; note: nearly all actives have a fitted effect of over 30% in size)
Outline: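 Luminescence read-out (CellTiter-Glo, 30 min, room temp) taken in the same wells as the beta-lactamase reporter assay; ER-beta-UAS-bla HEK293T cells exposed to DMSO-dissolved compounds for 16 hr at 37C in 2% charcoal-stripped FBS medium.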

[6] = molecular target: Androgen receptor (Homo sapiens) (UniProt P10275); assay: qHTS assay to identify small molecule agonists of the androgen receptor (AR) signaling pathway in the presence of an antagonist (AID 1259381); note: nearly all actives have a fitted effect of over 15% in size
Outline: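 Luciferase read-out (ONE-Glo, 30min room temperature) in MDA-kb2 MMTV-reporter cells; agonist mode run in presence of AR antagonist nilutamide, 3.0uM final. Compounds tested as 15-point series, 16hr exposure at 37C, 0% CO2.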

[7] = qHTS assay to identify small molecule antagonists of the estrogen receptor beta (ER-beta) signaling pathway - cell viability counter screen (AID 1259382; active = well fitted curve in the direction sought with a large enough effect in the repeat runs; an effect the other way counts as inactive or inconclusive;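 note: HEK293T cells carrying ER-beta-UAS-bla reporter stimulated with estradiol; series mostly up to about 92 µM; nearly all actives have a fitted effect of over 55% in size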)
Outline: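 Luminescent ATP read-out (CellTiter-Glo, 30 min, RT) taken in the same wells as the bla reporter assay. HEK293T ER-beta-UAS-bla cells in 2% charcoal-stripped FBS were exposed to compounds with 1nM E2 for 16 hr at 37C.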

[8] = qHTS assay to identify small molecule agonists or antagonists of the thyroid stimulating hormone receptor (TSHR) signaling pathway - wild type cell line counter screen (AID 1259384)
Outline: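 Counter screen in untransfected Hek293: compounds (15-point titration, triplicate) plus phosphodiesterase inhibitor Ro20-1724 added after 18 h plating; 30 min RT. Intracellular cAMP via competitive d2/cryptate immunoassay, 1 h incubation.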

[9] = molecular target: Thyrotropin receptor (Homo sapiens) (UniProt P16473); assay: qHTS assay to identify small molecule antagonists of the thyroid stimulating hormone receptor (TSHR) signaling pathway (AID 1259385); note: nearly all actives have a fitted effect of over 20% in size
Outline: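 Antagonist mode: compound-treated TSHR-expressing HEK293 cells were stimulated with 1.5 ng/mL TSH (final) in presence of Ro20-1724 for 30 min at RT. HTRF cAMP detection after 1 h; each compound tested at 15 concentrations, triplicate.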

[10] = molecular target: Progesterone receptor (Homo sapiens) (UniProt P06401); assay: qHTS assay to identify small molecule agonists of the progesterone receptor (PR) signaling pathway (AID 1346784); note: nearly all actives have a fitted effect of over 30% in size
Outline: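 Beta-lactamase reporter read-out: after 16 hr compound treatment at 37C and a further 2 hr at room temperature with LiveBLAzer B/G FRET substrate, fluorescence was measured in PR-UAS-bla HEK 293T cells grown in 2% charcoal-stripped serum.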

[11] = molecular target: Progesterone receptor (Homo sapiens) (UniProt P06401); assay: qHTS assay to identify small molecule antagonists of the progesterone receptor (PR) signaling pathway (AID 1346795; active = well fitted inhibition curve with a large enough effect in the signal ratio in the repeat runs, not every such curve was filed as active; the % refers to the signal ratio; note: potency is the fitted concentration of half-maximal effect)
Outline: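 Read-out is fluorescence from the LiveBLAzer B/G FRET substrate, cleaved by a UAS-controlled beta-lactamase in PR-UAS-bla HEK293T cells after 16 hr exposure to compound plus 1 nM promegestone (final), followed by 2 hr at room temperature.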

[12] = qHTS assay to identify small molecule antagonists of the progesterone receptor (PR) signaling pathway - cell viability counter screen (AID 1346798; active = well fitted curve in the direction sought with a large enough effect in the repeat runs; an effect the other way counts as inactive or inconclusive;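 note: HEK293T PR-UAS-bla cells stimulated with the agonist R5020; series mostly up to about 92 µM; nearly all actives have a fitted effect of over 50% in size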)
Outline: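 HEK293T PR-UAS-bla, 2% charcoal-stripped FBS; 4 hr pre-plate; cpd + R5020, 16 h 37C; LiveBLAzer read first; then CellTiter-Glo 30 min RT, luminescence.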

[13] = qHTS assay to identify small molecule agonists of the progesterone receptor (PR) signaling pathway - cell viability counter screen (AID 1346799); note: nearly all actives have a fitted effect of over 45% in size
Outline: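 Luminescence from CellTiter-Glo, added after the beta-lactamase FRET read in the same wells, gave cytotoxicity in PR-UAS-bla HEK293T cells treated with compounds for 16 hr at 37C.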

[14] = qHTS assay to identify small molecule antagonists of the TGF-beta/Smad signaling pathway - cell viability counter screen (AID 1346824; active = well fitted curve in the direction sought with a large enough effect in the repeat runs; an effect the other way counts as inactive or inconclusive; note: nearly all actives have a fitted effect of over 50% in size)
Outline: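 Cytotoxicity counter-screen run in the same wells as the beta-lactamase Smad reporter read: CellTiter-Glo luminescence after 30 min at room temperature. HEK 293T SBE-bla cells had 5 hr compound exposure at 37 C with TGF-beta1 (0.25 ng/mL stock).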

[15] = qHTS assay to identify small molecule agonists of the TGF-beta/Smad signaling pathway - cell viability counter screen (AID 1346829; active = well fitted curve in the direction sought with a large enough effect in the repeat runs; an effect the other way counts as inactive or inconclusive; note: top concentration of the series differs between compounds; nearly all actives have a fitted effect of over 45% in size)
Outline: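 Luminescence from CellTiter-Glo, read after a 30 min room-temperature incubation, gives cell viability of SBE-bla HEK 293T cells treated 5 hr with compounds at 37 C.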

[16] = qHTS assay to identify small molecule agonists of the TGF-beta/Smad signaling pathway (AID 1346859; active = well fitted activation curve with a large enough effect in the signal ratio in the repeat runs, not every such curve was filed as active; the % refers to the signal ratio; note: series mostly up to about 77 µM)
Outline: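 SBE-bla HEK 293T, 4,000 cells/well, plated o/n; cpd in DMSO, 5 hr, 37 C/5% CO2; B/G FRET substrate 2 hr RT; ex 405, em 460/530 nm.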

[17] = molecular target: Thyrotropin-releasing hormone receptor (Homo sapiens) (UniProt P34981); assay: qHTS assay to identify small molecule antagonists of the thyrotropin-releasing hormone receptor (TRHR) signaling pathway (AID 1346877; active = well fitted inhibition curve with a large enough effect in the repeat runs, not every such curve was filed as active; note: series mostly up to about 51 µM)
Outline: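 HEK293/TRHR cells, 18 h, 37 °C; Ca2+ dye 2 h; cpd 5 min RT; TRH 1 nM final; fluorescence read 3 min, 1 s intervals; 15 concs, triplicate.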

[18] = molecular target: Thyrotropin-releasing hormone receptor (Homo sapiens) (UniProt P34981); assay: qHTS assay to identify small molecule agonists of the thyrotropin-releasing hormone receptor (TRHR) signaling pathway (AID 1346891); note: series mostly up to about 58 µM
Outline: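 Intracellular calcium rise, read as fluorescence every second for 3 min, served as the agonist signal in dye-loaded HEK293 cells expressing TRHR; each compound ran at 15 concentrations in triplicate.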

[19] = qHTS assay to identify small molecule agonists of the estrogen receptor alpha (ER-alpha) signaling pathway in the presence of an antagonist - cell viability counter screen (AID 1259386; active = well fitted curve in the direction sought with a large enough effect in the repeat runs; an effect the other way counts as inactive or inconclusive;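 note: cells exposed to compounds for 22 h at 37 °C before the viability read; nearly all actives have a fitted effect of over 30% in size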; note: potency is the fitted concentration of half-maximal effect)
Outline: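 Read-out: CellTiter-Fluor fluorescence after 1hr reagent incubation, measured in the same wells as the luciferase readout. VM7Luc4E2 cells were exposed to 15 compound concentrations with 10.0nM ICI-182,780 for 22hr at 37C.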

[20] = molecular target: Estrogen receptor (Homo sapiens) (UniProt P03372); assay: qHTS assay to identify small molecule agonists of the estrogen receptor alpha (ER-alpha) signaling pathway in the presence of an antagonist (AID 1259383); note: top concentration of the series differs between compounds; nearly all actives have a fitted effect of over 15% in size
Outline: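 Luciferase luminescence (ONE-Glo, 30min at room temperature) measured in VM7Luc4E2 cells after 22hr compound exposure at 15 concentrations, with 10.0nM ICI-182,780 final present; cells express endogenous ER-alpha and carry four EREs upstream of luciferase.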

Measured: Potency

Chain of Estrogen receptor (Homo sapiens) (P03372 whole entry, looked up): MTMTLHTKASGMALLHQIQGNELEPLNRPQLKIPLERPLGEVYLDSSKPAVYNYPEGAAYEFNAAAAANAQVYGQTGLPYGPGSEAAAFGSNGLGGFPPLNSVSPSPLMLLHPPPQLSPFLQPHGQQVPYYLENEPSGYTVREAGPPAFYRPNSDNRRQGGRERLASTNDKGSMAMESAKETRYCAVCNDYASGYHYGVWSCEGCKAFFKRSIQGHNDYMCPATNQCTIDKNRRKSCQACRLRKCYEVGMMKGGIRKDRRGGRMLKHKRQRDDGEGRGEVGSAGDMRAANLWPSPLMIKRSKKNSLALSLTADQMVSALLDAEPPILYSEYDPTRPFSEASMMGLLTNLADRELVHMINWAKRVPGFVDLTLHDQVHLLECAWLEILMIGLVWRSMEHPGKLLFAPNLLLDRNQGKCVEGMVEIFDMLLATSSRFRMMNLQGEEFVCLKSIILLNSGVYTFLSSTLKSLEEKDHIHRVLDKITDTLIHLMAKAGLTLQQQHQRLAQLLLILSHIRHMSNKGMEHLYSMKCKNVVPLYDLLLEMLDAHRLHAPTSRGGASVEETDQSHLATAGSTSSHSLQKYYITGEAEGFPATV
Chain of Thyrotropin receptor (Homo sapiens) (P16473 whole entry, looked up): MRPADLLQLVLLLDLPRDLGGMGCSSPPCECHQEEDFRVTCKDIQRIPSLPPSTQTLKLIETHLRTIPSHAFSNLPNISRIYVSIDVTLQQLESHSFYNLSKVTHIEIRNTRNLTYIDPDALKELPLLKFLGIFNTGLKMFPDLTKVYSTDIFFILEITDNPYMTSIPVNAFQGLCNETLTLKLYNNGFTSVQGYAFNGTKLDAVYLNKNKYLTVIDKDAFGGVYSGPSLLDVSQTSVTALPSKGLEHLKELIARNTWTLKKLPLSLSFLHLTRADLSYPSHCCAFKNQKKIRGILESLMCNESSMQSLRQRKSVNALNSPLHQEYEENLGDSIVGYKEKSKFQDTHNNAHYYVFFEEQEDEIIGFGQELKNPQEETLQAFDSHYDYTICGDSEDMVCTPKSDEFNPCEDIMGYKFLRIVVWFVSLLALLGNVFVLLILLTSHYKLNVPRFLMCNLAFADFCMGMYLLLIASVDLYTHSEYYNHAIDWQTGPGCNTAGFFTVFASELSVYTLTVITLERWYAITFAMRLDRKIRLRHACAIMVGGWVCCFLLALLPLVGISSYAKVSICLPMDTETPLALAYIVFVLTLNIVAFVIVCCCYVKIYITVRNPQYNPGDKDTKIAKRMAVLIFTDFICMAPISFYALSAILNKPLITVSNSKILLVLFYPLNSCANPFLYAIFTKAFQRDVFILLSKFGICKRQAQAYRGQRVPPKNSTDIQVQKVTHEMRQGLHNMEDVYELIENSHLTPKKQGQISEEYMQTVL
Chain of Thyrotropin-releasing hormone receptor (Homo sapiens) (P34981 whole entry, looked up): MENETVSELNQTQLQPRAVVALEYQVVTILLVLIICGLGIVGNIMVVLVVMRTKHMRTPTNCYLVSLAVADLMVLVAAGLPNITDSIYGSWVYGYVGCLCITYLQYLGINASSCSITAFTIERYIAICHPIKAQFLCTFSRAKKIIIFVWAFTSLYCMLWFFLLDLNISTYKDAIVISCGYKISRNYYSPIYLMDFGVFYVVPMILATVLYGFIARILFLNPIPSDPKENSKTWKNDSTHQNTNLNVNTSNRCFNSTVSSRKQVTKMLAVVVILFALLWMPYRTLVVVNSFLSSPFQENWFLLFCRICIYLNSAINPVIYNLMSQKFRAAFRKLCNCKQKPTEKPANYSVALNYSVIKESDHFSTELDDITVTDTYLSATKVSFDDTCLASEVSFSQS
Chain of Androgen receptor (Homo sapiens) (P10275 whole entry, looked up): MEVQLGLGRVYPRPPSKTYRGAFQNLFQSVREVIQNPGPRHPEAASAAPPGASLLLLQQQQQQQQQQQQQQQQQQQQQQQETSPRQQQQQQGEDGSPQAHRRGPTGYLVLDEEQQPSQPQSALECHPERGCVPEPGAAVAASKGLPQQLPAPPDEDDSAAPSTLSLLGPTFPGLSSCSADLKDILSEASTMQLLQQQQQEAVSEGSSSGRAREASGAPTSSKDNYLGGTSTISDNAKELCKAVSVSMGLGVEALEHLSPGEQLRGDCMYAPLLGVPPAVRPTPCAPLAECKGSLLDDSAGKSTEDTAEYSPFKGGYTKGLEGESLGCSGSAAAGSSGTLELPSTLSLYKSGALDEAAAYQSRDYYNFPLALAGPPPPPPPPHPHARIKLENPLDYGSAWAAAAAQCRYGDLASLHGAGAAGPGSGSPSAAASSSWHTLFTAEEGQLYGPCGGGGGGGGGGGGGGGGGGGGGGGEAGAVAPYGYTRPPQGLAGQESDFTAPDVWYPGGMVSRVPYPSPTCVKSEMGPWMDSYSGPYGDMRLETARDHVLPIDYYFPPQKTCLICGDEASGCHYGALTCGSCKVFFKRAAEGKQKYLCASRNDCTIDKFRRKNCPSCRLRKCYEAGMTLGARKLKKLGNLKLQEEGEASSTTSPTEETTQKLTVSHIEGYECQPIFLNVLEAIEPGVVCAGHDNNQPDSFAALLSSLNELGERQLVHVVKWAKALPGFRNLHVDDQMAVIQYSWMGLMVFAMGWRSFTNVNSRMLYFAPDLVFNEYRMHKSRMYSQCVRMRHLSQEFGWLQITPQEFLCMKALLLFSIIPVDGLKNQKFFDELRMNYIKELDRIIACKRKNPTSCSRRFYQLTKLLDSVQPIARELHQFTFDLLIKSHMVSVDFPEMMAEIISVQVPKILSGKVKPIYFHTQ
Chain of Progesterone receptor (Homo sapiens) (P06401 whole entry, looked up): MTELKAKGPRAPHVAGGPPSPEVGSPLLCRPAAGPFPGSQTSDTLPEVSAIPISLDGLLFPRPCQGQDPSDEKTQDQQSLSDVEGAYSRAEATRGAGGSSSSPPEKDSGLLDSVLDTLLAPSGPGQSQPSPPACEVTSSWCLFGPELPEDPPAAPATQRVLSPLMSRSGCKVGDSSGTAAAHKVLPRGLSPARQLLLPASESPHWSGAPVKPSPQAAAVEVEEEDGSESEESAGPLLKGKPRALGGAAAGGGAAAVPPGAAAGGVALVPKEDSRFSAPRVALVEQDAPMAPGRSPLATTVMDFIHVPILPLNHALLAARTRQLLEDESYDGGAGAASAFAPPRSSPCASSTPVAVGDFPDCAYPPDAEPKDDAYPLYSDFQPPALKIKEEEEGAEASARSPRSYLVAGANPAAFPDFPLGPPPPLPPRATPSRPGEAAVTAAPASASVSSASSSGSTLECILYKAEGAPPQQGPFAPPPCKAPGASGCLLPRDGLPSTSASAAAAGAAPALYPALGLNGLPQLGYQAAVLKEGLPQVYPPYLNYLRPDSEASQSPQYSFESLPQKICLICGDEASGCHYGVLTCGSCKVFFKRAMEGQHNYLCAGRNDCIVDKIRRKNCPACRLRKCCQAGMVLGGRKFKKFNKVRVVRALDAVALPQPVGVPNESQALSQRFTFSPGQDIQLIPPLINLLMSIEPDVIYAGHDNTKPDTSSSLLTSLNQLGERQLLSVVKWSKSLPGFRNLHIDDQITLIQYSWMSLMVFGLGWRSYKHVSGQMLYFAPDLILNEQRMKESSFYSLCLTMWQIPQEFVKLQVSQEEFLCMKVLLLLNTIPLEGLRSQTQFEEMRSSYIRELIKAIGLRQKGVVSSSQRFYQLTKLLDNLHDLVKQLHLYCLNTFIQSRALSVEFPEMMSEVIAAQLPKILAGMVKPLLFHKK
Chain of Estrogen receptor beta (Homo sapiens) (Q92731 whole entry, looked up): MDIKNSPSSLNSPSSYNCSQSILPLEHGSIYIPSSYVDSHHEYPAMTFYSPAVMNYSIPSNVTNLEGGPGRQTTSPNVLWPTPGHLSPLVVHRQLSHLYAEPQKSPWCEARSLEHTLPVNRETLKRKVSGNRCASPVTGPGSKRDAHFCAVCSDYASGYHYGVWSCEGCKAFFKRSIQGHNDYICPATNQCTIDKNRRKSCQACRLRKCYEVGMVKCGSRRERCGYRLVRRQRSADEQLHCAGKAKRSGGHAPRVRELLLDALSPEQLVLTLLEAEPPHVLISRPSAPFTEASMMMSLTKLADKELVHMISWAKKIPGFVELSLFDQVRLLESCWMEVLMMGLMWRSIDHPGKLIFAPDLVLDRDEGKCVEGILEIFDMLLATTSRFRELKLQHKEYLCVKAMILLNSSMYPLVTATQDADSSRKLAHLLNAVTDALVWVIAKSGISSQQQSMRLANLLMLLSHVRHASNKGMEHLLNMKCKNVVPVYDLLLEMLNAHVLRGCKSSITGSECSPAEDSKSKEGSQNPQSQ

COc1ccc2c(c1OC)C(=O)O[C@H]2[C@@H]1c2cc3c(cc2CCN1C)OCO3
inactive: [1] | [2] | [3] | [4] | [5] | [6] | [7] | [8] | [9] | [10] | [11] | [12] | [13] | [14] | [15] | [16] | [17] | [18]

CC1(C)[C@H](C(=O)O[C@H](C#N)c2cccc(Oc3ccccc3)c2)[C@@H]1C=C(Br)Br
active: [11] 17.2 µM
inactive: [1] | [2] | [3] | [4] | [5] | [6] | [7] | [8] | [9] | [19] | [10] | [12] | [13] | [14] | [15] | [16] | [17] | [18]

SCc1ccccc1
inactive: [1] | [2] | [3] | [4] | [5] | [7] | [20] | [8] | [9] | [19] | [10] | [12] | [13] | [14] | [16] | [17] | [18]

O=S(=O)(Cl)Cl
inactive: [1] | [2] | [3] | [4] | [5] | [7] | [20] | [8] | [9] | [19] | [10] | [12] | [13] | [14] | [15] | [16] | [17] | [18]

COC(=O)C1(O)c2ccccc2-c2ccccc21
inactive: [1] | [2] | [3] | [4] | [5] | [6] | [7] | [20] | [8] | [9] | [19] | [10] | [13] | [14] | [15] | [16] | [17] | [18]

CCCCCCCCCCCCN(C)C
inactive: [1] | [2] | [3] | [4] | [5] | [7] | [20] | [8] | [9] | [19] | [10] | [12] | [13] | [14] | [16] | [17] | [18]

Clc1ccc2ccccc2c1
inactive: [1] | [2] | [3] | [4] | [5] | [6] | [7] | [20] | [8] | [9] | [19] | [10] | [11] | [12] | [14] | [15] | [16] | [17] | [18]

C=CC(=O)NC(C)(C)CC(C)=O
inactive: [1] | [2] | [3] | [4] | [5] | [7] | [20] | [19] | [10] | [11] | [12] | [13] | [14] | [15] | [16] | [17] | [18]

O=C(N/N=C/c1ccc([N+](=O)[O-])o1)c1cc([N+](=O)[O-])cc([N+](=O)[O-])c1O
active: [1] 10.6 µM | [4] 11.9 µM | [19] 21.1 µM
inactive: [2] | [3] | [5] | [7] | [8] | [9] | [10] | [11] | [12] | [13] | [14] | [15] | [16] | [17] | [18]

CCC1(CC)C(=O)NC(=O)NC1=O
inactive: [1] | [2] | [3] | [4] | [5] | [7] | [20] | [19] | [10] | [11] | [12] | [13] | [14] | [16] | [17] | [18]

COc1ccc(C(O)(c2cncnc2)C2CC2)cc1 (stereo unspecified)
inactive: [1] | [2] | [3] | [4] | [5] | [7] | [20] | [8] | [9] | [19] | [10] | [11] | [12] | [14] | [15] | [16] | [17] | [18]

CCCCC(CC)CO[N+](=O)[O-] (stereo unspecified)
inactive: [1] | [2] | [3] | [4] | [5] | [7] | [20] | [8] | [9] | [19] | [10] | [11] | [12] | [13] | [14] | [16] | [17] | [18]

CC(C)c1ccc(NC(=O)N(C)C)cc1
inactive: [1] | [2] | [3] | [4] | [5] | [7] | [20] | [8] | [9] | [19] | [10] | [11] | [12] | [13] | [14] | [16] | [17] | [18]

O=C(Cc1ccccc1)OCCc1ccccc1
inactive: [1] | [2] | [3] | [4] | [5] | [7] | [20] | [8] | [9] | [19] | [10] | [11] | [12] | [13] | [14] | [15] | [16] | [17] | [18]

CC(C)CCCCCCCOC(=O)c1ccccc1C(=O)OCCCCCCCC(C)C
inactive: [1] | [2] | [3] | [4] | [5] | [7] | [8] | [9] | [19] | [10] | [11] | [12] | [14] | [16] | [17] | [18]
